# Laboratory results reported in PubChem BioAssay AID778 (Sanford-Burnham Center for Chemical Genomics, 2007).
# Hit rate of the full screen: of about 96,000 compounds, about 20,000 (21%) were called active. The list is a sample of the results. Unmarked numbers belong to inactive results.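 The calls were made as follows: active = CYP2C19 inhibition above a set limit at 5 µM in the primary screen (cut at about 50% in these data); inactive = the rest.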
# Target: Cytochrome P450 2C19 (Homo sapiens) (UniProt P33261)
# Sequence (P33261 whole entry, looked up): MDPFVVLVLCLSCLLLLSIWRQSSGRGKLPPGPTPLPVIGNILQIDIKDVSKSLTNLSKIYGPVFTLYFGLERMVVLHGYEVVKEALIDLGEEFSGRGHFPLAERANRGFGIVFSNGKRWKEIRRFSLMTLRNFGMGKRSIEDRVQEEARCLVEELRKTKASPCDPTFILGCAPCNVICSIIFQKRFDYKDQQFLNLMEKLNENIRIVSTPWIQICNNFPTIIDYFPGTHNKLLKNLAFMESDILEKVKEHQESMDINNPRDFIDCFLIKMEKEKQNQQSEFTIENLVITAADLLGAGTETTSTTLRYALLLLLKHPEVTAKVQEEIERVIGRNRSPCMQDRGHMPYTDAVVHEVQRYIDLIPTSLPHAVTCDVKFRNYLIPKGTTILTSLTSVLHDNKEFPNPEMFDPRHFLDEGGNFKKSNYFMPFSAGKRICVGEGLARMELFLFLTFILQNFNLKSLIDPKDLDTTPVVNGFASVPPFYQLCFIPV
# Assay: blockers of cytochrome P450 2C19 activity – biochemical, luminescence, ADME assay, primary screen (AID 778);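 also: plate controls were negative control wells for no effect and 2.5 mM tranylcypromine positive control for full effect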
# Conditions: CYP2C19 Supersomes, luciferin-H EGE luminescence, 30 min; at 5 µM; hits give high values
row,Structure (SMILES),inhibition
1,COc1ccc2c(Cl)c(C(=O)NCc3ccco3)sc2c1,18.6%
2,Cc1nnc(SCC(=O)N2CCc3ccccc32)n1-c1ccccc1,3.9%
3,O=C(CCl)NNc1cccc(Cl)n1,6.7%
4,CNC(=O)c1ccc2nc(NC(C)=O)sc2c1,2.4%
5,Cn1c(NC(=O)c2ccco2)c(-c2ccccc2Cl)c(=O)c2ccccc21,-6.5%
6,O=C(NC(C(=O)NCCN1CCOCC1)C12CC3CC(CC(C3)C1)C2)C1CCCCC1 (stereo not drawn),-0.8%
7,CC(C)=CC(=O)Nc1nnc(-c2ccc(F)cc2)s1,4.7%
8,O=C(Nc1nsc(-c2ccccc2)n1)c1ccncc1,93.3% (active)
9,CCCOc1cccc(C(=O)Nc2nnn(CCC)n2)c1,57.8% (active)
10,Cc1nc(-c2ccc(NC(=O)c3cccs3)cc2)cs1,12.8%
11,O=C1CSC(=O)N1CCOCCN1C(=O)CSC1=O,15.9%
12,c1csc(-c2cn3c(n2)SCC3)c1,-13.7%
13,Fc1ccc2nc(Nc3nc4c(s3)CCCC4)sc2c1,-8.1%
14,O=c1cc(CN2CCN(c3cccc(Cl)c3)CC2)c2cc3c(cc2o1)CCCC3,12.6%
15,Cc1cc(/C=N/n2cnnc2)c(C)n1-c1cccc(C(=O)O)c1,24.9%
16,Cc1ccc(-c2nnc(SC(C)C#N)n2N)cc1 (stereo not drawn),9%
17,Cc1cc2c(c(=O)n1C)C(C(C)C)C(C#N)=C(N)O2 (stereo not drawn),3.4%
18,CCN(CC)S(=O)(=O)c1cccc(C(=O)Nc2ccccc2)c1,53.4% (active)
19,CCOC(=O)c1c(-n2cnnn2)sc(C)c1C,7.5%
20,CCCCOc1ccc(-c2ncc(C(=O)OCC)c(N)n2)cc1,-11.5%
21,Cc1ccccc1N1C(=O)C2ON(c3ccccc3)C(c3ccncc3)C2C1=O (stereo not drawn),94.6% (active)
22,CCOC(=O)c1sc2nc(CSCC(=O)OCc3ccc(C(=O)OC)o3)[nH]c(=O)c2c1C,52.7% (active)
23,CC1(C)NC(=O)N(CCOc2cccc(Oc3ccccc3)c2)C1=O,42.5%
24,Oc1ccc(Cl)cc1/C=N/c1nc2ccccc2[nH]1,-20.9%
25,COC(=O)C1=C(C)Nc2ncnn2C1c1cccnc1 (stereo not drawn),-0.3%

row,Structure (SMILES),inhibition
1,c1ccc2[nH]c(-c3nc4ccccc4[nH]3)nc2c1,53.1% (active)
2,c1ccc2c(c1)OCC(c1nn3cnnc3s1)O2 (stereo not drawn),74.8% (active)
3,CCCc1nc(N2CCN(C)CC2)c2sc(=S)n(-c3ccccc3)c2n1,4.4%
4,O=C(O)CCN1C(=O)CC2(CCCCC2)C1=O,-6.7%
5,O=C(CNC(=O)c1cc2c(s1)CCC2)Nc1ccccc1Br,7%
6,CCOC(=O)CSc1nnc(CNC(=O)c2ccco2)n1-c1ccc(F)cc1,-4.9%
7,Cc1nn(CCOc2ccccc2)c(=O)n1-c1ccccc1F,53.1% (active)
8,Cc1ccccc1CSCC(=O)NC(=O)NC(C)(C)C,56% (active)
9,Cc1nn(Cc2ccc(Cl)c(Cl)c2)c(C)c1NC(=O)c1cc(C2CC2)on1,95% (active)
10,COc1ccccc1NC(=O)C1=C(C)Nc2nnnn2C1c1cccc(Br)c1 (stereo not drawn),37.1%
11,O=C(CC1N=C2c3ccccc3N=C(SCc3ccccc3Cl)N2C1=O)NCc1ccco1 (stereo not drawn),37.8%
12,O=C(O)C1CC(=O)N(Cc2cccnc2)C1 (stereo not drawn),-2.1%
13,CCOc1nc(-c2ccc(OC)cc2)ccc1-c1noc(-c2cc(OC)c(OC)c(OC)c2)n1,8%
14,COc1ccc(-c2nc3n(c2Br)CCC3)cc1,32.9%
15,CCCCNc1ccc(C(=O)Nc2cccc(C)n2)cc1[N+](=O)[O-],-3%
16,COc1ccc(S(=O)(=O)N2CCCC2)c(C)c1C,72.2% (active)
17,COc1ccc(NC(=O)C2CCCN(S(=O)(=O)c3cccc4cccnc34)C2)cc1 (stereo not drawn),17.5%
18,CCCSC(=S)NC1CCS(=O)(=O)C1 (stereo not drawn),13.9%
19,CC1(C)CC(=O)C=C(NC2CC(C)(C)NC(C)(C)C2)C1,-1.1%
20,O=C(CN1CCCCCC1)Nc1ccc(Br)cc1Br,42.6%
21,Cn1c(C(=O)NCCCN2CCCCC2)cc2sccc21,5.3%
22,CCn1c(=N)n(CC(=O)c2cccc(OC)c2)c2ccccc21,-12.1%
23,CCOc1ccc(S(=O)(=O)N(CC(=O)O)c2ccccc2)cc1,2.3%
24,Cc1oc(-c2cccc(Cl)c2)[n+]([O-])c1C,-4.8%
25,Cc1cc(C)cc(NC(=O)CSCc2cnn(-c3ccccc3)c2-n2cccc2)c1,47.5%

row,Structure (SMILES),inhibition
1,Cn1c(=O)[nH]c(=O)c2c1nc(CN(Cc1ccccc1)Cc1ccccc1)n2CCN1CCOCC1,14.9%
2,COC(=O)NC1(C(F)(F)F)NC(=O)N(C2CCCCC2)C1=O (stereo not drawn),7.3%
3,CN1C(=O)c2ccc(NC(=O)C3CCCCC3)cc2C1=O,-0.4%
4,Fc1ccccc1CCNc1nnnn1-c1ccccc1,73.1% (active)
5,Cn1c2c(c(=O)n(C)c1=O)[C@@H]1c3c(ccc4ccccc34)OC[C@@H]1CO2,33.8%
6,CN(C)/C=C1/C(=O)Nc2ccccc21,-9.6%
7,N#CCSc1nc2ccc(N3CCOCC3)cc2c(=O)n1CCc1ccccc1,12.7%
8,Fc1c(F)c(C(F)(F)F)c(F)c(F)c1N1CCN(c2ccc3nnc(C(F)(F)F)n3n2)CC1,0.5%
9,O=C1C=C(c2ccc(Cl)cc2)C(=O)N1Nc1ccccc1,19.7%
10,Oc1ccc(/C=N/NC2=NCCCCC2)c(O)c1,13.9%
11,COc1ccc(-c2cc(C(F)(F)F)nc(NCc3cccnc3)n2)cc1,73.4% (active)
12,CCC1=[N+]([O-])C(C)(/C(C)=N\O)N(O)C1(C)C (stereo not drawn),23.5%
13,O=C(NCCN=C1NS(=O)(=O)c2ccccc21)c1ccc(S(=O)(=O)N2CCOCC2)cc1,-2%
14,C=CCN(C(=O)Cn1ncc2c1-c1cc(C)ccc1OC2)c1ccccc1,63.4% (active)
15,CC(=O)N1CC2(C)CN(C(C)=O)CC(C)(C1)C2=O,79.3% (active)
16,COc1ccc(OCCCC(=O)Nc2nnc(C3CCCO3)s2)cc1 (stereo not drawn),34.1%
17,COCc1cc(C(C)=O)ccc1OC,6.2%
18,COc1ccc(O)c(C=Nc2cc(C)on2)c1,1.5%
19,CC1CN(C(=O)c2ccc3c(c2)OCO3)OC(c2ccccc2)O1 (stereo not drawn),74.6% (active)
20,CCCCNC(=O)c1onc(CSc2cccc(OC)c2)c1C(=O)O,12.9%
21,COC(=O)CNC(=O)c1ccc2c(c1)S(=O)(=O)c1ccccc1C2=O,-4.3%
22,O=C1CC(c2ccccc2)C(=O)N1c1cccc(O)c1 (stereo not drawn),60.7% (active)
23,CCCc1[nH]nc2c1C(c1ccc(OC(=O)c3ccco3)cc1)C(C#N)=C(N)O2 (stereo not drawn),43.8%
24,O=C(CN1C(=O)C2C3C=CC(C3)C2C1=O)NCCc1ccccc1Cl (stereo not drawn),23.5%
25,Cn1nc(-c2ccccc2)c(-c2nc(-c3ccc(Cl)cc3)no2)c1Cl,-16.4%

row,Structure (SMILES),inhibition
1,O=C(NC1CCCCC1)n1c(=O)oc2cc(S(=O)(=O)N3CCCCC3)ccc21,6.9%
2,Cn1nnc(NC(=O)CSc2ncn[nH]2)n1,-2%
3,COCCNC(=O)C(c1ccc(C)o1)N(Cc1ccccc1)C(=O)Cn1nnc2ccccc21 (stereo not drawn),29.3%
4,CC(C)CC(=O)Nc1cc(C(F)(F)F)ccc1N1CCOCC1,32.1%
5,CCSc1ncnc2c(C#N)c3n(c12)CCCCC3,5.8%
6,CC1(c2ccccc2Cl)NC(=O)N(CC(=O)NC(=O)NCc2ccco2)C1=O (stereo not drawn),22.5%
7,CCOC(=O)c1cnc(SCc2nc(N)nc(Nc3ccc(OC)cc3)n2)nc1N,21.6%
8,COc1ccc(NCc2nnc(SCc3ccccc3)n2-c2ccc(OC)cc2)cc1,85.8% (active)
9,Cc1cc(NC(=O)CCC2COc3ccccc3O2)no1 (stereo not drawn),23.1%
10,Cc1cc(C)c([N+](=O)[O-])cc1-c1ccc(/C=N/NC(=O)c2nonc2N)o1,3.8%
11,C=CCOC(=O)C1=C(C)NC(SCC(=O)OCC)=C(C#N)C1c1ccc(C)cc1 (stereo not drawn),33.7%
12,O=C(Nc1ccc(Cl)cc1)OCc1cc(-c2ccccc2)on1,76.4% (active)
13,Clc1cccc(-c2nc3nc4ccccc4nc3n2Cc2ccco2)c1,1.8%
14,CC(C)Oc1ccc(C(=O)NC(C)(C)CO)cc1,3.7%
15,COCCCNC(=O)Cn1cc(C(=O)C2CC2)c2ccccc21,32.1%
16,COc1cccc(CNc2nc3nc4c(c(=O)n3[nH]2)CCC4)c1,-17.3%
17,CC(=O)Nc1ccc(S(=O)(=O)Nc2cccc(NC(=O)C(C)(C)C)c2)cc1,32.2%
18,N#Cc1ccc(-c2ccc(Cl)cc2)nc1Oc1ccc(F)cc1,41.8%
19,CC(=O)C1C(c2cccc(Oc3ccccc3)c2)NC(=O)NC1(O)C(F)(F)F (stereo not drawn),24.4%
20,O=C(/C=C/Sc1ncn[nH]1)c1ccc(Cl)cc1,38.2%
21,CCOC(=O)Cc1csc(NC(=O)C(C)(C)C)n1,15.4%
22,Cn1c(=NC(=O)CSCC(=O)N2CCOCC2)sc2ccccc21,46.6%
23,C/C(=N\NS(=O)(=O)c1ccc(Br)cc1)c1cccs1,69.6% (active)
